Measurements from PMC5540273 (PLoS ONE, 2017).

What was measured:
Settings in all cases: concentration: 1 μM, replicates: in singlicate; n = 1
CAMKK1 = system: CAMKK1
CAMKK2 = system: CAMKK2
CASK = system: CASK
CDC2L1 = system: T1, CDC2L1
T1 construct: gene CDK11B

CDC2L2 = system: CDC2L2
CDC2L5 = system: T2, CDC2L5
T2 construct: gene CDK13

CDK11 = system: T3, CDK11
T3 construct: gene CDK19

CDK2 = system: CDK2
CDK3 = system: CDK3
CDK4-cyclinD1 = system: CDK4-cyclinD1
CDK4-cyclinD3 = system: CDK4-cyclinD3
CDK4 = system: CDK4
CDK5 = system: CDK5
CDK7 = system: CDK7
CDK8 = system: CDK8
CDK9 = system: CDK9
CDKL1 = system: CDKL1
CDKL2 = system: CDKL2
CDKL3 = system: CDKL3
CDKL5 = system: CDKL5
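Note: KINOMEscan kinase panel screen.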

Row | SMILES | %Inh (CAMKK1) [%] | %Inh (CAMKK2) [%] | %Inh (CASK) [%] | %Inh (CDC2L1) [%] | %Inh (CDC2L2) [%] | %Inh (CDC2L5) [%] | %Inh (CDK11) [%] | %Inh (CDK2) [%] | %Inh (CDK3) [%] | %Inh (CDK4-cyclinD1) [%] | %Inh (CDK4-cyclinD3) [%] | %Inh (CDK4) [%] | %Inh (CDK5) [%] | %Inh (CDK7) [%] | %Inh (CDK8) [%] | %Inh (CDK9) [%] | %Inh (CDKL1) [%] | %Inh (CDKL2) [%] | %Inh (CDKL3) [%] | %Inh (CDKL5) [%]
1 | Fc1ccc(-c2nn3c(OCC(F)(F)F)cccc3c2-c2ccncc2)cc1 [GW514784] | 8 | 9 | 7 | 0 | 11 | 0 | 3 | 0 | 0 | 46 | 0 | 46 | 0 | 0 | 57 | 0 | 8 | 4 | 0 | 0
2 | NS(=O)(=O)CCc1cccc(Nc2nccc(-c3c(-c4cccc(NC(=O)c5c(F)cccc5F)c4)nn4ccccc34)n2)c1 [GSK336735] | 0 | 8 | 7 | 11 | 35 | 0 | 14 | 0 | 21 | 0 | 0 | 19 | 0 | 0 | 0 | 0 | 0 | 25 | 0 | 1
3 | Cl.Oc1cccc(Nc2ccnc3cc(-c4ccncc4)ccc23)c1 [GW494601] | 0 | 29 | 10 | 0 | 10 | 0 | 4 | 0 | 0 | 0 | 0 | 37 | 0 | 10 | 36 | 4 | 2 | 2 | 0 | 0
4 | Cc1nnc(-c2ccc3ncc(-c4ccc(S(C)=O)cc4)n3c2)o1 (stereo not shown) | 24 | 46 | 0 | 0 | 0 | 25 | 17 | 0 | 2 | 8 | 0 | 0 | 0 | 0 | 13 | 0 | 0 | 4 | 2 | 10
5 | [2H]C([2H])(c1cccc(C(F)(F)F)c1C)n1ccn2c(=O)nc(N3CCOCC3)cc12 [GSK2336394] | 0 | 0 | 8 | 0 | 17 | 0 | 5 | 0 | 1 | 0 | 0 | 14 | 0 | 0 | 2 | 0 | 8 | 22 | 0 | 0
6 | NS(=O)(=O)c1cccc(-c2ccc3ncc(N4CCOCC4)nc3c2)c1 [GSK1535721] | 11 | 12 | 1 | 6 | 34 | 0 | 7 | 0 | 0 | 0 | 0 | 12 | 0 | 20 | 31 | 3 | 15 | 0 | 0 | 0
7 | Nc1nccc(-c2c(-c3ccc(F)cc3)ncn2C2CCN(CC(F)(F)F)CC2)n1 [SB-236560] | 13 | 88 | 0 | 0 | 0 | 43 | 17 | 0 | 11 | 49 | 97.9 | 52 | 0 | 10 | 70 | 0 | 18 | 11 | 0 | 0
8 | O=C(Nc1cccc(-c2nn3ncccc3c2-c2ccnc(Nc3cccc(C(F)(F)F)c3)n2)c1)c1c(F)cccc1F [GSK299495] | 0 | 8 | 13 | 0 | 19 | 0 | 15 | 0 | 3 | 0 | 9 | 18 | 0 | 0 | 24 | 0 | 0 | 14 | 0 | 0
9 | C[C@@H](Oc1cc(-n2cnc3ccc(NC(=O)NC(C)(C)C)cc32)sc1C(N)=O)c1ccccc1Cl [GSK346294] | 3 | 24 | 11 | 0 | 13 | 0 | 4 | 0 | 9 | 8 | 1 | 34 | 0 | 0 | 45 | 0 | 14 | 5 | 0 | 0
10 | c1ccc(-c2cc(-c3c[nH]nc3-c3ccccn3)ccn2)cc1 [GW576604] | 5 | 24 | 0 | 0 | 16 | 0 | 11 | 13 | 0 | 0 | 0 | 49 | 0 | 0 | 13 | 0 | 0 | 0 | 0 | 0
11 | Cc1cccc(Cn2ccn3c(=O)cc(N4CCOCC4)nc23)c1 [GSK2297542] | 5 | 27 | 20 | 0 | 15 | 0 | 0 | 8 | 20 | 0 | 0 | 6 | 0 | 0 | 31 | 0 | 20 | 29 | 0 | 0
